From PubChem BioAssay
The list is not random: actives were taken first. Their share in the collection is about 5.4%.
12-hLO inh: 12-hLO (ALOX12) enzyme inhibition; P18054; purified 12-hLO, xylenol orange hydroperoxide absorbance; Potency, µM (top dose mostly 57.1 µM), without a hit: top-dose activity change, negative = inhibition, hits mostly inhibitors; 0.12% of 150,000 active; note: potency is the fitted concentration of half-maximal effect; nearly all actives have a fitted effect of over 55% in size
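Xylenol orange chromogenic assay: hydroperoxide from 12hLO oxidises Fe(II), giving red-shifted Fe(III)-XO absorbance. Conditions: 150 nM enzyme, 40 uM arachidonic acid, 25 mM Hepes pH 7.0, 0.01% Triton X-100, 30 min, room temperature.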
IMPase inh: cell-permeable inhibitors of inositol monophosphatase (IMPase); P97697; CHO-M1 cells, IP1 accumulation, HTRF TR-FRET ratio; inhibition (IP1 accumulation), % at 46.1 µM; 120,000 tested, under 10 active; AID 901; active = well fitted curve in the direction sought with a large enough effect in the signal ratio, not every such curve was filed as active; inconclusive = small, poorly fitted or top-dose-only effect, or a change in a side signal; inactive = no such curve, though single readings can be large or run the other way; the % refers to the signal ratio;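 note: cells stimulated with carbachol in lithium chloride buffer; plate controls were DMSO basal wells for no effect and reference inhibitor wells for full effect; higher means more IMPase inhibition seen as more IP1 and lower FRET ratio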
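Seeded CHO-M1 cells were dosed with compound at up to 46 uM, stimulated with carbachol for 30 min, then lysed in IP-One detection reagents. Higher IP1 lowers the TR-FRET signal.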
15-hLO-2 inh: 15-hLO-2 (ALOX15B) enzyme inhibition | Potency, µM (highest dose often 57.1 µM), for the others: at the top dose activity change, negative = inhibition, usual class: inhibitors | AID 881 | 0.56% of 110,000 active | O15296 | purified 15hLO-2, xylenol orange hydroperoxide absorbance; note: potency is the fitted concentration of half-maximal effect; nearly all actives have a fitted effect of over 60% in size
Target sequence (O15296 whole entry, looked up): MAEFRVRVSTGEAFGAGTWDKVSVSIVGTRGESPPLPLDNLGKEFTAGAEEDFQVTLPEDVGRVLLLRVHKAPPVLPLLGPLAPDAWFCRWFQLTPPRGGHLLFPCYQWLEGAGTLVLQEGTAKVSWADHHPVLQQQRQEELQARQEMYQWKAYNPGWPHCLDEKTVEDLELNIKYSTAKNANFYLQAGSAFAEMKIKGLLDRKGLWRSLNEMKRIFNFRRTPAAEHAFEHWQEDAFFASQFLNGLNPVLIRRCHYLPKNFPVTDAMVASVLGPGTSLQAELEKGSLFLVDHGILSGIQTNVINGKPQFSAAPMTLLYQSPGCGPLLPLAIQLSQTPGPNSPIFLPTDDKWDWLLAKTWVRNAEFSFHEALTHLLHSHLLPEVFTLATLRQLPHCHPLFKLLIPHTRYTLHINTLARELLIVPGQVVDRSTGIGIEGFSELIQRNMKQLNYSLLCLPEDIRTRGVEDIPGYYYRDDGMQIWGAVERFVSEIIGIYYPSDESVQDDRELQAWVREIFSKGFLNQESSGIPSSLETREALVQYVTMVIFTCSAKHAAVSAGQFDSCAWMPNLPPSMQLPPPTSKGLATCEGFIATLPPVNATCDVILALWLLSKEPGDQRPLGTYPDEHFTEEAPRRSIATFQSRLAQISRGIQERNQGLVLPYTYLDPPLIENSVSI
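Purified human 15hLO-2 (50 nM final) preincubated with compounds 15 min at room temperature in 25 mM Hepes pH 7.5, 0.01% Triton X-100, then 45 uM arachidonic acid added for 90 min; hydroperoxide detected via ferrous/xylenol orange, 573/405 nm absorbance ratio.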
PNC inhibitor: inhibitors of perinucleolar compartment assembly; activity change (PNC), negative = inhibition, % at 10 µM; PC3M PTB-GFP, PNC prevalence imaging, 16 h; active compounds read low; 3.1% of 140,000 active;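 active = readout at or below -70, meaning at least 70% loss of cells showing the perinucleolar compartment, a nuclear body marking cancer cells; inconclusive = readout between -30 and a set limit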;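 note: plate controls were DMSO wells for no effect and camptothecin positive control wells for full effect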
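Compounds are pinned in duplicate onto adhered PC3M cells stably expressing GFP-tagged PTB and incubated 16 h at 37 C. Cells are then fixed, nuclei stained with Hoechst, and PNC-positive cells counted.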
IMPase Li inh: membrane-permeable IMPase blocker, potentiated with lithium. CHO-M1 cells, IP1 TR-FRET (IP-One), carbachol + lithium. Potency, µM (top dose mostly 59.4 µM), for the others: at the top dose activity, negative = IMPase inhibition, most hits filed as inhibitors. 0.35% of 210,000 active. AID 1457;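 note: IP1 builds up when IMPase is blocked and the TR-FRET signal falls; potency is the fitted concentration of half-maximal effect; plate controls were basal vehicle for no effect and high inhibitor control for full effect; nearly all actives have a fitted effect of over 50% in size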
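Test compounds were applied to CHO-M1 cells previously cultured for 16–30 h at 2000 per well. A small lithium amount accompanied them; after 30 min at 37C, IP1 was quantified by TR-FRET.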
HPGD inh: blocks human HPGD enzyme activity. P15428. purified HPGD, NADH fluorescence kinetic, PGE2 substrate. Potency, µM, for the others: at the top dose activity change, negative = inhibition, hits mostly inhibitors. 4.3% of 150,000 active. AID 894; active = well fitted inhibition curve with a large enough effect, not every such curve was filed as active; inconclusive = small, poorly fitted or top-dose-only effect, or another doubt; inactive = no such curve, though single readings can be large or run the other way; note: potency is the fitted concentration of half-maximal effect
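20 nM HPGD preincubated 15 min at room temperature with compound in 50 mM Tris-HCl pH 8, 0.01% Tween 20. Started with 1 mM NAD+ and 30 uM prostaglandin E2; NADH fluorescence (360/450 nm) read 5 times over 30-s intervals, last minus first.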
* = called active by the depositor; ? = inconclusive; / = no result shown; [ ] = dose if it differs, or a comment. Unless noted, calls come from the whole dose curve; as a rule, active = well fitted curve in the direction sought with a large enough effect; inconclusive = small, poorly fitted or top-dose-only effect, or another doubt; inactive = no such curve, though single readings can be large; an effect the other way counts as inactive or inconclusive. Unless noted, % is set by controls: 0 for no effect and ±100 for the full control effect.

SMILES	12-hLO inh	IMPase inh	15-hLO-2 inh	PNC inhibitor	IMPase Li inh	HPGD inh
CC12C=CC(=O)C=C1[C@@H](F)CC1C2C(O)CC2(C)C1CC[C@]2(O)C(=O)CO (stereo not given in full)	-2.6%[0.00818 µM]	/	-10.0%[0.0915 µM]	/	0.5%	-7.7%
CCOC(=O)c1c(NC(=O)c2cc(OC)c(OC)c(OC)c2)sc2c1CCCC2	/	-10.9	/	/	/	/
C/C(CCC(=O)OC[C@H]1O[C@H](C#Cc2ccccc2)C=C[C@@H]1Oc1ccc(C)cc1)=N\O[C@@H](C)CN1CCCCc2nc(C)c(C)cc21	-5.6%	/	/	-22.8	26.6%	-15.2%
COc1ccc(C2SCCN2C(=S)Nc2cccc(C(F)(F)F)c2)cc1 (stereo not given)	-8.4%	8.8	/	-82.3*	17.0%	-14.1%
O=C(CSCCO)Nc1ccccc1	-1.4%	0.2	-4.2%	-10.7	-0.9%[38.3 µM]	-20.6%
CCOC(=O)CSC1=NC(=O)/C(=C/c2ccc(Br)cc2)S1	/	/	/	/	-7.6%	/
OCCOCCn1c2ccccc2c2ccccc21	5.2%	-6.3	-10.9%	-139.2*	-17.2%[38.3 µM]	-13.8%
CCOC(=O)C1=C(C)NC(=O)N[C@@H]1c1coc2cc(C)cc(C)c2c1=O	-1.7%[11.4 µM]	/	-4.4%[11.4 µM]	/	9.1%	-1.4%
O=C(/C=C/N1CCOCC1)c1ccc(-c2ccccc2)cc1	?	-3.8	?	-15.7	4.4%[38.3 µM]	28.2µM*
CCCOc1ccc(-c2nn(-c3ccccc3)cc2C2NC(=O)NC(C)=C2C(=O)OC)cc1C (stereo not given)	/	0.7	/	/	/	/
N#Cc1c(NC(=O)CCC(=O)O)sc2c1CCCCC2	/	/	/	/	7.0%	/
O=c1[nH]c(CSc2nc(-c3ccc(F)cc3)cs2)nc2ccccc12	0.9%	/	/	-116.4*	-0.6%	-3.0%
Cc1ccccc1Oc1nc2c(c(=O)n(C)c(=O)n2C)n1Cc1ccc(Br)cc1	/	-0.4	/	/	/	/
O=C(c1cnc2n(c1=O)CCS2)N(c1ccccc1)C1CCCCC1	-4.2%	-5.6	/	-106.3*	2.6%[38.3 µM]	-9.9%
CCOc1ccc(N2C(=O)CC(N)C2=O)cc1 (stereo not given)	-0.1%	-0.4	/	?	7.7%	39.8µM*
CCN=C1SC(C(=O)Nc2cccc(C)c2)CC(=O)N1CC (stereo not given)	1.6%	5.0	-0.8%	-23.1	19.3%[38.3 µM]	-4.3%
CCCCc1ccc(/C=C2\C(=O)c3ccccc3C(O)=C2C(=O)OCC)cc1	-9.2%	19.0	10µM*	42.5	8.8%	8.91µM*
CC(C)NC(=O)/C(C#N)=C/c1ccc2c(c1)OCCO2	2.8%	-0.4	/	-2.3	0.7%	28.2µM*
CCOC(=O)c1c(C)nc2sccn12	5.6%	-5.2	0.4%	59.1	4.2%[38.3 µM]	-7.5%
NC(=O)N/N=C/c1cc(Br)ccc1OC(=O)c1ccccc1	5.6%	/	/	-81.0*	-3.5%	-9.5%
CC(C)(C)C(=O)NC1CCN(S(C)(=O)=O)CC1	-3.7%	4.0	/	-100.0*	-3.5%	-9.2%
CCOC(=O)c1c(C)cccc1OCC(N)=O	-1.1%	-0.2	/	-100.0*	7.4%	-8.6%
CCC1CCc2c(sc3ncnc(N4CCOCC4)c23)C1 (stereo not given)	8.7%	-0.9	4.7%	-125.8*	22.9%[38.3 µM]	-27.4%
COc1ccc(Oc2coc3cc(OC(=O)/C=C/c4ccccc4)ccc3c2=O)cc1	-4.7%	3.8	/	-80.8*	3.5%	-1.3%
O=C(COc1ccc(Cl)cc1)N1CCCC1	0.8%	-4.1	/	94.0	6.2%	-9.9%
SMILES	12-hLO inh	IMPase inh	15-hLO-2 inh	PNC inhibitor	IMPase Li inh	HPGD inh
Brc1ccc(NC2=Nc3ccccc3CC2)cc1	-1.6%	10.4	41.8%	46.5	9.0%[38.3 µM]	?
Cc1cc(C)c(S(=O)(=O)OC[C@H]2C=CC[C@@H](CCC[C@H]3O[C@H](C(=O)OC(C)C)CC[C@@H]3C)O2)c(C)c1	/	/	/	/	17.5%	-2.6%
Cc1cccc(NC(=O)C2CC(=O)n3cnnc3S2)c1 (stereo not given)	-3.5%	2.2	-22.4%	11.5	16.9%[38.3 µM]	10µM*
Cc1nc2c(nnn2Cc2ccccc2)c(=O)[nH]1	/	/	/	/	-1.9%	/
CCn1c(SCC(=O)c2ccc3c(c2)OCCO3)nnc1-c1ccco1	0.0%	-8.8	-19.5%	-85.7*	21.3%[38.3 µM]	?
CCc1cc(C(=O)OC)c(NC(=O)CCCC(=O)O)s1	-0.3%	-2.0	-7.9%	57.4	-9.6%[38.3 µM]	-23.1%
CCCCOc1ccc(Cn2c(=O)sc3ccccc32)cc1	/	1.3	/	/	/	/
COc1ccc(OC)c(-c2ccc(C(=O)O)o2)c1	-0.8%[0.00818 µM]	/	9.6%[0.0915 µM]	/	-4.3%	?
N=c1n(CCO)c2ccccc2n1CCOc1ccccc1	1.1%	1.3	15.1%	-10.5	-5.7%[38.3 µM]	-4.1%
CCN(CC)c1ncnc2ccc(Br)cc12	-1.6%	-8.3	-0.9%	?	25.1µM*	-16.4%
O=C(N/N=C/c1ccc(OCC(=O)N2CCCCC2)cc1)c1ccccc1	0.5%	5.4	6.6%	-3.9	-2.5%[38.3 µM]	14.1µM*
O=C(Cc1cccs1)NCc1cccs1	-0.9%	-15.2	0.5%	?	8.7%[38.3 µM]	15.8µM*
Cc1ccc(C(=O)CSc2n[nH]c(C)n2)cc1	-25.4%	-11.0	-15.4%	11.5	-2.2%[38.3 µM]	?
Cc1cc(/C=N/n2c(COc3ccccc3C)nc3ccccc3c2=O)c(O)c([N+](=O)[O-])c1	?	?	/	?	1.5%	1µM*
Cc1cc(NC(=O)CSC2=NCCS2)no1	3.8%	1.8	-3.9%	-108.6*	17.9%[38.3 µM]	0.3%
O=C(NCc1cccs1)C12CC3CC(CC(C3)C1)C2	/	/	/	/	-5.3%	/
Cc1ccc(-c2nc3ccccc3c(=O)n2NC(=S)N(C)C)cc1	0.4%	/	/	33.8	-0.7%	28.2µM*
O=S1(=O)N[C@H]2CC[C@@H]3NS(=O)(=O)N[C@H]4CC[C@H](N1)N4S(=O)(=O)N23	-1.7%[11.4 µM]	/	-4.4%[11.4 µM]	/	-11.3%	-3.5%
